Results as given in the supplement of paper PMC8728848.
This excerpt belongs to a sample that is enriched for the strongest signals.

Legend:
Experiment in all cases: glycan array binding signal (z-score within array); higher = stronger binding
Conditions in all cases: glycan notation: IUPAC condensed, linker removed
Fuc(a1-2)Gal(b1-3)GalNAc = target: Fuc(a1-2)Gal(b1-3)GalNAc
Method in brief: (§1)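 Negative Z-scores can be read as non-binding. The Z-score is calculated within each array and then averaged across arrays of one protein sequence at different concentrations or buffers and across linkers. Arrays, 3228 in all, were curated from the Consortium for Functional Glycomics database and kept only where the protein sequence was available.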

[1] = target: Fuc(a1-2)Gal(b1-3)GalNAc(b1-3)Gal
Method in brief: as §1

[2] = target: Fuc(a1-2)Gal(b1-3)GlcNAc(b1-3)[Neu5Ac(a2-6)Gal(b1-4)GlcNAc(b1-6)]Gal(b1-4)Glc
Method in brief: as §1

[3] = target: Fuc(a1-2)Gal(b1-3)[Fuc(a1-4)]GlcNAc(b1-2)Man(a1-3)[Fuc(a1-2)Gal(b1-3)[Fuc(a1-4)]GlcNAc(b1-2)Man(a1-3)]Man(b1-4)GlcNAc(b1-4)GlcNAc
Method in brief: as §1

[4] = target: Fuc(a1-2)Gal(b1-4)GlcNAc(b1-2)Man(a1-3)[Fuc(a1-2)Gal(b1-4)GlcNAc(b1-2)Man(a1-6)]Man(b1-4)GlcNAc(b1-4)GlcNAc
Method in brief: as §1

[5] = target: Fuc(a1-2)Gal(b1-4)[Fuc(a1-3)]GlcNAc(b1-3)[Neu5Ac(a2-6)Gal(b1-4)GlcNAc(b1-6)]Gal(b1-4)Glc
Method in brief: as §1

[6] = target: Fuc(a1-2)[Gal(a1-3)]Gal(b1-3)GlcNAc(b1-6)GalNAc
Method in brief: as §1

[7] = target: Fuc(a1-2)[Gal(a1-3)]Gal(b1-4)GlcNAc(b1-2)Man
Method in brief: as §1

[8] = target: Fuc(a1-2)[Gal(a1-3)]Gal(b1-4)GlcNAc(b1-6)GalNAc
Method in brief: as §1

[9] = target: Fuc(a1-2)[GalNAc(a1-3)]Gal(b1-3)GlcNAc(b1-2)Man(a1-3)[Fuc(a1-2)[GalNAc(a1-3)]Gal(b1-3)GlcNAc(b1-2)Man(a1-6)]Man(b1-4)GlcNAc(b1-4)[Fuc(a1-6)]GlcNAc
Method in brief: as §1

[10] = target: Fuc(a1-2)[GalNAc(a1-3)]Gal(b1-4)GlcNAc
Method in brief: as §1

[11] = target: Fuc(a1-2)[GalNAc(a1-3)]Gal(b1-4)GlcNAc(b1-2)Man
Method in brief: as §1

[12] = target: Fuc(a1-2)[GalNAc(a1-3)]Gal(b1-4)GlcNAc(b1-2)Man(a1-3)[Fuc(a1-2)[GalNAc(a1-3)]Gal(b1-4)GlcNAc(b1-2)Man(a1-6)]Man(b1-4)GlcNAc(b1-4)GlcNAc
Method in brief: as §1

[13] = target: Fuc(a1-2)[GalNAc(a1-3)]Gal(b1-4)GlcNAc(b1-3)GalNAc
Method in brief: as §1

[14] = target: Fuc(a1-3)[Gal(b1-4)]GlcNAc(b1-2)Man(a1-3)[Fuc(a1-3)[Gal(b1-4)]GlcNAc(b1-2)Man(a1-6)]Man(b1-4)GlcNAc(b1-4)[Fuc(a1-6)]GlcNAc
Method in brief: as §1

[15] = target: Fuc(a1-3)[Gal3S(b1-4)]GlcNAc6S
Method in brief: as §1

[16] = target: Gal(a1-3)Gal(b1-3)GlcNAc(b1-2)Man(a1-3)[Gal(a1-3)Gal(b1-3)GlcNAc(b1-2)Man(a1-6)]Man(b1-4)GlcNAc(b1-4)GlcNAc
Method in brief: as §1

[17] = target: Gal(a1-3)Gal(b1-4)GlcNAc(b1-2)Man(a1-3)[Gal(a1-3)Gal(b1-4)GlcNAc(b1-2)Man(a1-6)]Man(b1-4)GlcNAc(b1-4)GlcNAc
Method in brief: as §1

[18] = target: Gal(a1-4)Gal(b1-4)GlcNAc(b1-2)Man(a1-3)[Gal(a1-4)Gal(b1-4)GlcNAc(b1-2)Man(a1-6)]Man(b1-4)GlcNAc(b1-4)GlcNAc
Method in brief: as §1

Gal(b1-2)Gal = target: Gal(b1-2)Gal
Method in brief: as §1

[19] = target: Gal(b1-3)GlcNAc(b1-2)Man(a1-3)[Gal(b1-3)GlcNAc(b1-2)Man(a1-6)]Man(b1-4)GlcNAc(b1-4)[Fuc(a1-6)]GlcNAc
Method in brief: as §1

[20] = target: Gal(b1-3)GlcNAc(b1-3)Gal(b1-4)GlcNAc(b1-3)Gal(b1-4)GlcNAc(b1-2)[Gal(b1-3)GlcNAc(b1-3)Gal(b1-4)GlcNAc(b1-3)Gal(b1-4)GlcNAc(b1-6)]Man(a1-6)[Gal(b1-3)GlcNAc(b1-3)Gal(b1-4)GlcNAc(b1-3)Gal(b1-4)GlcNAc(b1-2)Man(a1-3)]Man(b1-4)GlcNAc(b1-4)[Fuc(a1-6)]GlcNAc
Method in brief: as §1

[21] = target: Gal(b1-3)[Fuc(a1-4)]GlcNAc(b1-2)Man
Method in brief: as §1

[22] = target: Gal(b1-3)[Neu5Ac(b2-6)]GalNAc
Method in brief: as §1

Gal(b1-4)Gal = target: Gal(b1-4)Gal
Method in brief: as §1

[23] = target: Gal(b1-4)GlcNAc(b1-2)Man(a1-6)[Man(a1-3)]Man(b1-4)GlcNAc(b1-4)GlcNAc
Method in brief: as §1

[24] = target: Gal(b1-4)GlcNAc(b1-2)[Gal(b1-4)GlcNAc(b1-4)]Man(a1-3)[Gal(b1-4)GlcNAc(b1-2)Man(a1-6)]Man(b1-4)GlcNAc(b1-4)GlcNAc
Method in brief: as §1

[25] = target: Gal(b1-4)GlcNAc(b1-2)[Gal(b1-4)GlcNAc(b1-4)]Man(a1-3)[Gal(b1-4)GlcNAc(b1-2)[Gal(b1-4)GlcNAc(b1-6)]Man(a1-6)]Man(b1-4)GlcNAc(b1-4)GlcNAc
Method in brief: as §1

[26] = target: Gal(b1-4)GlcNAc(b1-2)[Gal(b1-4)GlcNAc(b1-6)]Man(a1-6)[Gal(b1-4)GlcNAc(b1-2)Man(a1-3)]Man(b1-4)GlcNAc(b1-4)[Fuc(a1-6)]GlcNAc
Method in brief: as §1

[27] = target: Gal(b1-4)GlcNAc(b1-3)Gal(b1-3)GlcNAc
Method in brief: as §1

B1: PX14343H-pdi-506-26-506 (Parabacteroides distasonis) (protein)
chain: QPTGTMTTDSKLTSKESALALTNSAYLKNTVFNKMTPGWGCNTILLLEYMTGKATSENSQSNYKDFQDLLVSDRSLYIEDWWQDCYAGIANCNLALQKLGEFENLDASLVNGYMAEVKFMRALYYFYLVRIFGDVPKITTVQSELGELQVSRAPVKEIYDEIIIPDLLEAEQSDLAFSDHTGRVSMGAVKALLADVYLTYAGYPLQGGKSYYAESAKRSLEVIKSNEYTLFTDYESLRLPSQNNKGEFIYQVQFSLNKRHNESVRIFLPSRSGISAYDLEYGSLIPTKEFVESFEKGDKRTEEKQYFFTNYKGHPSKFSPGAAELEFMDLNGYYIYKFFDQVAVDNTAKSDLNWSVYRYTDVLLMYAEAQVNADGTPNQQSIDIVNQIRGRAGLAPFKQTNASAFLEEVWDQRYFDLCYENKMWFDMLRTRKIRDDKSGEYVDFIGYKTNWGKVYTETQLLFPIPLSERQANPNLTQNQGY
- glycan array binding signal (z-score) (Fuc(a1-2)Gal(b1-3)GalNAc): -0.509
- glycan array binding signal (z-score) [1]: -0.373
- glycan array binding signal (z-score) [2]: -0.402
- glycan array binding signal (z-score) [3]: -0.174
- glycan array binding signal (z-score) [4]: 3.11
- glycan array binding signal (z-score) [5]: -0.392
- glycan array binding signal (z-score) [6]: -0.255
- glycan array binding signal (z-score) [7]: -0.394
- glycan array binding signal (z-score) [8]: -0.381
- glycan array binding signal (z-score) [9]: -0.391
- glycan array binding signal (z-score) [10]: -0.526
- glycan array binding signal (z-score) [11]: -0.523
- glycan array binding signal (z-score) [12]: 4.7
- glycan array binding signal (z-score) [13]: -0.4
- glycan array binding signal (z-score) [14]: 2.77
- glycan array binding signal (z-score) [15]: -0.299
- glycan array binding signal (z-score) [16]: 3.96
- glycan array binding signal (z-score) [17]: 6.89
- glycan array binding signal (z-score) [18]: 0.705
- glycan array binding signal (z-score) (Gal(b1-2)Gal): -0.367
- glycan array binding signal (z-score) [19]: 0.737
- glycan array binding signal (z-score) [20]: 3.2
- glycan array binding signal (z-score) [21]: -0.12
- glycan array binding signal (z-score) [22]: -0.512
- glycan array binding signal (z-score) (Gal(b1-4)Gal): 1.08
- glycan array binding signal (z-score) [23]: 5.33
- glycan array binding signal (z-score) [24]: 0.486
- glycan array binding signal (z-score) [25]: -0.221
- glycan array binding signal (z-score) [26]: 0.886
- glycan array binding signal (z-score) [27]: -0.366
